A selection: hits, their analogues and other compounds. The true share with any hit is near 2.2%.
IEC-6 cytotox: IEC-6 cytotoxicity, counter-screen for KLF5 inhibitors | AID 1825 | luminescence viability | inhibition, % at 5 µM | 0.78% of 290,000 active; in the data active = inhibition above about 22%
KLF5 inhibitor: suppresses KLF5 promoter-driven expression; DLD-1 KLF5 promoter-luciferase reporter, luminescence; inhibition, % at 5 µM; 0.23% of 290,000 active; AID 1700;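 active = inhibition above a per-plate limit of that plate's mean compound inhibition plus 3 SD, cut at about 60% in these data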;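 also: higher means less KLF5 promoter-driven luciferase light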
Ba/F3 V617F tox: loss of viability in JAK2V617F-driven Ba/F3 cells | 1.1% of 220,000 active | Ba/F3 EpoR-JAK2V617F viability, ATP luminescence | inhibition, % at 5.6 µM;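 active = inhibition above the campaign mean plus 3 SD over all tested compounds, cut at about 24% in these data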;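 also: cytokine-independent growth of Ba/F3 cells driven by EpoR plus mutant JAK2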
aSyn 5UTR inh: MLPCN primary screen, SNCA 5' untranslated region. alpha-synuclein 5'UTR reporter, inhibitor activity. inhibition, % (tested at 7.5 µM). 0.82% of 300,000 active. AID 1813; in the data active = inhibition above about 60%;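 also: H4 neuroglioblastoma cells stably carrying SNCA 5'UTR luciferase fusion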
APP 5UTR inh: APP translation inhibition | SH-SY5Y APP 5'UTR-luciferase reporter, luminescence | inhibition, % at 2 µM | 0.82% of 190,000 active | AID 1285;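 active = inhibition above a set limit, derived from the sample mean plus 3 SD, cut at about 45% in these data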
BaF3 parental: counter-screen for JAK2V617F inhibitors: parental Ba/F3 viability inhibitors. CellTiter-Glo ATP luminescence. inhibition, % at 5.6 µM. 1.1% of 220,000 active. AID 1486;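 active = inhibition above a per-campaign cutoff, the mean inhibition of all tested compounds plus 3 SD, cut at about 27% in these data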
Large screens that a line does not name were inactive.

C=CCn1cccc(/C=C/C(=O)c2ccc(C(C)(C)C)cc2)c1=S	BaF3 parental 46
C(=N\Nc1ccc2ccccc2n1)/c1ccc2c(c1)OCCO2	aSyn 5UTR inh 108.4
CC[n+]1ccc(C)c2cc(P(=O)(c3ccccc3)c3ccccc3)ccc21	none
COc1ccccc1C(CNC(=O)c1cc(C)nc2ccccc12)N(C)C (stereo unspecified)	none (no result: Ba/F3 V617F tox, APP 5UTR inh, BaF3 parental)
COc1ccc(C(=O)c2cc([N+](=O)[O-])ccc2N2CCCC2)cc1	APP 5UTR inh 61.1
CC(C)c1ccc2c(c1)CCC1C(C)(CN)CCCC21C (stereo unspecified)	Ba/F3 V617F tox 96, aSyn 5UTR inh 97, BaF3 parental 79 (no result: APP 5UTR inh)
CCOc1ccc(S(=O)(=O)NCc2ccccn2)cc1NC(=O)c1ccccc1	none (no result: IEC-6 cytotox, KLF5 inhibitor, Ba/F3 V617F tox, APP 5UTR inh, BaF3 parental)
O=C(NCc1nnc2c(C(F)(F)F)cc(Cl)cn12)c1ccc(Br)o1	none (no result: Ba/F3 V617F tox, APP 5UTR inh, BaF3 parental)
CCCOC(=O)C[N+](C)(C)CCOC1CC2CCC1(C)C2(C)C (stereo unspecified)	Ba/F3 V617F tox 30, BaF3 parental 46 (no result: APP 5UTR inh)
O=C(/C=C/c1cccc(Cl)c1)c1ccc([N+](=O)[O-])o1	aSyn 5UTR inh 91 (no result: IEC-6 cytotox, KLF5 inhibitor, Ba/F3 V617F tox, APP 5UTR inh, BaF3 parental)
CN(C)c1ccc(CNc2ccc3c(c2)ncn3C)cc1	BaF3 parental 33.2
O=C(NC(Nc1ncc(S(=O)(=O)c2ccc([N+](=O)[O-])cc2)s1)(C(F)(F)F)C(F)(F)F)c1ccc(Cl)cc1	aSyn 5UTR inh 72.8
O=[N+]([O-])c1ccc(C23CC4CC(CC(O)(C4)C2)C3)cc1	none (no result: Ba/F3 V617F tox, APP 5UTR inh, BaF3 parental)
CC(=O)Nc1ccc(NC(=O)C(=O)NCC(c2ccco2)N2CCc3ccccc32)cc1 (stereo unspecified)	none (no result: IEC-6 cytotox, KLF5 inhibitor, Ba/F3 V617F tox, APP 5UTR inh, BaF3 parental)
O=C(Nc1ccc2c(c1)OCO2)C1CCN(C(=O)c2ccc([N+](=O)[O-])cc2)CC1	none
O=C(NCc1ccccn1)c1cc(-c2ccc(-c3ccccc3)cc2)nc2ccccc12	Ba/F3 V617F tox 33.9, BaF3 parental 36.3
CC1=C(C)/C(=N\OS(=O)(=O)c2ccc(C)cc2)C=CC1=O	Ba/F3 V617F tox 88, APP 5UTR inh 90, BaF3 parental 68 (no result: aSyn 5UTR inh)
CCOC(=O)CSc1nc2sc3c(c2c(=O)n1-c1ccccc1)CCN(C(C)C)C3	none (no result: Ba/F3 V617F tox, APP 5UTR inh, BaF3 parental)
Cc1cc(-c2nnc(CCC(=O)NCc3ccc(OC(F)(F)F)cc3)o2)no1	none (no result: Ba/F3 V617F tox, APP 5UTR inh, BaF3 parental)
O=C(c1ccc(Cl)cc1)C(Cn1cncn1)C(Sc1ccccc1)c1ccccc1 (stereo unspecified)	APP 5UTR inh 51
Cc1ccc(C2Cc3cc(O)c(O)cc3CN2)cc1 (stereo unspecified)	aSyn 5UTR inh 89.0 (no result: IEC-6 cytotox, KLF5 inhibitor, Ba/F3 V617F tox, APP 5UTR inh, BaF3 parental)
O=C(O)c1ccccc1C(=O)Nc1ccc(Oc2cccc3ccccc23)cc1	aSyn 5UTR inh 94, APP 5UTR inh 59
COc1cccc(CN2CC(C(=O)NCCc3ccc(C)s3)CCC2=O)c1 (stereo unspecified)	none (no result: Ba/F3 V617F tox, APP 5UTR inh, BaF3 parental)
COc1ccc(NC(=S)N2CCCC2)c(OC)c1	none
COC(=O)C(C)NS(=O)(=O)c1ccc(NC(C)=O)cc1 (stereo unspecified)	IEC-6 cytotox 25.8
CN(C)c1cc[n+](CC(=O)c2ccc(Br)cc2)cc1	Ba/F3 V617F tox 51, BaF3 parental 56
COc1ccccc1C(CCNCc1ccc(N(C)C)cc1)c1ccc(OC(C)C)cc1 (stereo unspecified)	aSyn 5UTR inh 135 (no result: Ba/F3 V617F tox, APP 5UTR inh, BaF3 parental)
COc1ccccc1CN1CC(C(=O)NCCn2ccc(C)n2)CCC1=O (stereo unspecified)	none (no result: Ba/F3 V617F tox, APP 5UTR inh, BaF3 parental)
CSc1cccc(-n2cc(-c3ccc4c(c3)OCO4)[nH]c2=O)c1	BaF3 parental 29
Cc1cs/c(=N/C(=S)Nc2ccccc2)n1C	none
Cc1ccc2nc3cc([N+](=O)[O-])cc([N+](=O)[O-])c3cc2c1	APP 5UTR inh 62 (no result: aSyn 5UTR inh)
CCN(CC(=O)NCc1ccc(Cl)cc1)C(=O)C(C)Sc1ccccc1 (stereo unspecified)	none (no result: Ba/F3 V617F tox, APP 5UTR inh, BaF3 parental)
Clc1ccc(CSc2nncn2-c2ccccn2)cc1	none
CCCc1cc(-c2nc(N)ncc2-c2ccc3c(c2)OCCCO3)c(O)cc1OC	aSyn 5UTR inh 62
COc1cc(/C=N/NC(=O)c2cccc(S(=O)(=O)N3CCCCC3)c2)cc(Br)c1O	none
CCOC(=O)c1sc(NS(=O)(=O)c2ccccc2)nc1C	none
Cc1sc2ncnc(N/N=C/c3ccccc3O)c2c1C	aSyn 5UTR inh 105.8, APP 5UTR inh 76.8
CCOc1ccc(CCN2C(=O)C(=O)N([C@H](CCCN(C)Cc3ccccc3)CNCc3ccccc3)C[C@@H]2C(C)C)cc1	none (no result: IEC-6 cytotox, KLF5 inhibitor, Ba/F3 V617F tox, APP 5UTR inh, BaF3 parental)
O=C(/C=C/c1ccccc1)NC(=S)N1CCSCC1	none
O=C(N/N=C/c1ccccc1O)c1cccc(C(F)(F)F)c1	aSyn 5UTR inh 82, APP 5UTR inh 54
Cc1ccsc1/C=N\NC(=O)c1n[nH]c2c1CCC2	aSyn 5UTR inh 68.6
CCOc1ccc(-n2c(SCC(=O)Nc3ccc(Br)cc3)nc3n[nH]c(C)c3c2=N)cc1	aSyn 5UTR inh 81.5
CSc1cccc(NC(=S)N2CCC(N(C)C3CCCCCC3)CC2)c1	none
O=C(N/N=C/c1ccco1)C1CC1c1ccccc1 (stereo unspecified)	none
O=S(=O)(NC1CC1)c1ccccc1	none (no result: Ba/F3 V617F tox, APP 5UTR inh, BaF3 parental)
O=[N+]([O-])c1ccc(-c2ccc(/C=N/Nc3nc(N4CCCCC4)nc(N4CCCCC4)n3)o2)cc1	none
COc1cc(NC(=O)COc2cc3oc(=O)cc(C)c3cc2Cl)cc(OC)c1OC	none (no result: Ba/F3 V617F tox, APP 5UTR inh, BaF3 parental)
CCC(C)Nc1nc(N)c([N+](=O)[O-])c(NC2CCCCC2)n1 (stereo unspecified)	aSyn 5UTR inh 102 (no result: Ba/F3 V617F tox, APP 5UTR inh, BaF3 parental)
CC(C)CCNc1nc(N)c([N+](=O)[O-])c(NCC2CCCO2)n1 (stereo unspecified)	aSyn 5UTR inh 62
Cc1ccc(N/C(N)=N/c2nc3c(c(=O)[nH]2)CCCC3)c(C)c1	none
COCCNC(=O)C1CCCN(S(=O)(=O)c2cccc3nsnc23)C1 (stereo unspecified)	none (no result: Ba/F3 V617F tox, APP 5UTR inh, BaF3 parental)
OC(CNCCc1ccc(Cl)cc1)COCc1ccco1 (stereo unspecified)	BaF3 parental 94
COC(=O)c1c(-c2ccccc2)csc1NC(=O)c1c(-c2ccccc2)noc1C	aSyn 5UTR inh 65
COC(=O)Nc1ccc(S(=O)(=O)N2CCCc3cccc(O)c32)cc1	none
O=C(/C=C/Nc1ccc(F)cc1Br)c1ccccc1	aSyn 5UTR inh 70
O=C(c1nn2c(C(F)(F)F)cc(-c3cccs3)nc2c1Br)N1CCCc2ccccc21	aSyn 5UTR inh 82.2
CC(=O)NC1=NN(C(C)=O)C(C)(c2ccco2)S1 (stereo unspecified)	none
CCCOCc1ccc(O)c2ncccc12	none (no result: APP 5UTR inh)
Cc1onc(-c2ccccc2)c1C(=O)Nc1ccccc1N1CCOCC1	none
O=[N+]([O-])c1cc(Cl)cc(/C=N\Nc2ccccn2)c1O	aSyn 5UTR inh 89.9
CCN(CC)c1ccc(Nc2cc3n(c(=O)n2)CCc2cc(OC)c(OC)cc2-3)cc1	aSyn 5UTR inh 74.2 (no result: Ba/F3 V617F tox, APP 5UTR inh, BaF3 parental)
